Test results taken from PubChem BioAssay (NCI).
Compounds without any hit were thinned out: in the full panel of roughly 83,000, 20% have a hit.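 In brief: 96-well plates, 48 h treatment, single concentration, percent growth endpoint.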 A number with no mark means an inactive call. Activity calls are given as the source filed them. The calls were made as follows: active = growth percent below 10; inactive = the rest.

What was measured:
Assay in all cases: NCI-60 one-dose screen, 48 h (100 = growth as untreated, 0 = no growth, -100 = all killed)
Details in all cases: 10 µM unless noted
NCI-H23 lung = tested on: NCI-H23 lung
NCI-H322M lung = tested on: NCI-H322M lung
HOP-62 NSCLC = tested on: HOP-62 NSCLC
NCI-H460 lung = tested on: NCI-H460 lung
HOP-92 NSCLC = tested on: HOP-92 NSCLC
NCI-H522 lung = tested on: NCI-H522 lung
A549/ATCC NSCLC = tested on: A549/ATCC NSCLC
786-0 renal = tested on: 786-0 renal
COLO 205 colon = tested on: COLO 205 colon
DU-145 prostate = tested on: DU-145 prostate
K-562 leukemia = tested on: K-562 leukemia
MALME-3M melanoma = tested on: MALME-3M melanoma
MDA-MB-231 breast = tested on: MDA-MB-231 breast
RXF 393 renal = tested on: RXF 393 renal
SF-268 CNS = tested on: SF-268 CNS
SF-295 CNS = tested on: SF-295 CNS
SF-539 CNS = tested on: SF-539 CNS
UACC-257 melanoma = tested on: UACC-257 melanoma
M14 melanoma = tested on: M14 melanoma

Compound	growth (NCI-H23 lung)	growth (NCI-H322M lung)	growth (HOP-62 NSCLC)	growth (NCI-H460 lung)	growth (HOP-92 NSCLC)	growth (NCI-H522 lung)	growth (A549/ATCC NSCLC)	growth (786-0 renal)	growth (COLO 205 colon)	growth (DU-145 prostate)	growth (K-562 leukemia)	growth (MALME-3M melanoma)	growth (MDA-MB-231 breast)	growth (RXF 393 renal)	growth (SF-268 CNS)	growth (SF-295 CNS)	growth (SF-539 CNS)	growth (UACC-257 melanoma)	growth (M14 melanoma)
O=C([O][Sn]([O]C(=O)c1ccccn1)([c]1ccccc1)[c]1ccccc1)c1ccccn1	55.2%	123%	98.9%	107%	74.5%	-68.7% (active)	103%	96.2%	77.4%	92.3%	24%	86.4%	87.4%	41.7%	83.5%	127%	97.4%	73.9%	85.8%
COc1ccc(CNCCCN2C(=O)c3ccc4c5c(ccc(c35)C2=O)C(=O)N(CCCNCCCCNCCCN)C4=O)c(OC)c1OC	23.1%	30.4%	19.3%	19.6%	51.7%	1.57% (active)	25.3%	22.4%	-86.1% (active)	36.9%	6.82% (active)	-72.5% (active)	28%	7.45% (active)	17%	31.4%	1.73% (active)	-83.3% (active)	5.46% (active)
CC(=O)c1cc2c(N)c(C(=O)Nc3cccc4c3OCCO4)sc2nc1C	96%	100%	80.7%	82.1%	99.2%	67.7%	71.4%	97.9%	86.6%	104%	74.7%	101%	100%	99.2%	96.3%	92.8%	100%	99.5%	94.4%
COc1cc(/C=C/c2cc(/C=C/c3ccc(O)c(OC)c3)n(C(N)=O)n2)ccc1O	-4% (active)	-1.78% (active)	-3.02% (active)	0.571% (active)	-42.8% (active)	-21.2% (active)	3.16% (active)	-45.8% (active)	-37.7% (active)	2.11% (active)	-23% (active)	-4.94% (active)	3.7% (active)	–	-10.7% (active)	4.87% (active)	-26.3% (active)	0.83% (active)	-66.2% (active)
COc1ccc2[nH]c(=O)c(/C=N/Nc3nc(-c4ccccc4)cs3)c(O)c2c1	89.7%	18.2%	43%	46.6%	94.7%	80.1%	57.3%	–	106%	63.7%	71.3%	84.5%	57.5%	97.1%	56.4%	69.3%	84.1%	98.8%	75.2%
OCCCCCCNc1ncnc2cc(Cl)ccc12	95%	105%	88.5%	94.2%	74.6%	87.8%	95.6%	100%	103%	104%	84.6%	100%	99.7%	116%	97.2%	99%	92.8%	90.7%	96.3%
CCCCN(CCCC)C(=O)CC	102%	117%	119%	108%	96.4%	114%	106%	102%	119%	112%	101%	124%	114%	128%	105%	109%	112%	129%	111%
CN(C)c1nc2c(N)ncnc2n1C1OC(CO)C(O)C1O (stereo not given)	110%	122%	103%	121%	98.1%	108%	106%	99.2%	108%	118%	–	88%	116%	113%	105%	111%	101%	105%	102%
COc1cc(C2CC(c3ccc4c(c3)OCO4)=NN2C(C)=O)cc(OC)c1OC (stereo not given)	44.3%	-12.9% (active)	35.5%	10.7%	74.6%	–	36%	42.1%	-12.8% (active)	13.7%	18.2%	23.3%	61.3%	7.22% (active)	52.7%	-7.31% (active)	–	66.5%	29.3%
COc1ccc(NC(=O)c2cc(OC)c(OC)c(OC)c2)cc1O	52.2%	68.2%	35.1%	17.2%	37.4%	-41% (active)	48.6%	38.5%	40.4%	36.6%	27.7%	46.5%	58.5%	46.4%	44.1%	35.5%	21.5%	58.2%	36%
COc1ccc(-c2cnoc2-c2ccc(OC)cc2O)cc1	29.9%	74.6%	36.9%	7.27% (active)	52.1%	-16% (active)	40.9%	44.5%	72.4%	30.9%	25%	41.1%	45.8%	23.9%	39.9%	26.9%	19.7%	56.7%	14.9%
Fc1ccc(Nc2ncnc3ccc(-c4cnc5[nH]ccc5c4)cc23)cc1Cl	36.1%	–	29.1%	-58.9% (active)	-5.43% (active)	-33.3% (active)	-50.1% (active)	-44.1% (active)	11%	40.4%	4.25% (active)	2.95% (active)	-16.9% (active)	-27.3% (active)	32.8%	-32.2% (active)	-73.2% (active)	39.2%	42.7%
C=CCn1cc(-c2nc3ccccc3s2)c2cc(-c3ccc4c5c(cccc35)C(=O)N(CCN3CCNCC3)C4=O)ccc21	86.3%	97.5%	82.7%	89%	72.1%	92.4%	85%	–	107%	101%	-51.9% (active)	55.2%	60.5%	93.2%	89.9%	101%	91.1%	102%	82%
CN1CCN(Cc2ccc(NC(=O)c3cncc(C#Cc4cnc(N)c5ccncc45)c3)cc2C(F)(F)F)CC1	15.4%	20.4%	9.44% (active)	8.86% (active)	-22.5% (active)	24.4%	26.4%	35.3%	-16.1% (active)	22.2%	-16.8% (active)	-44.5% (active)	-33.7% (active)	-30.1% (active)	24.5%	20.8%	-20.6% (active)	23.8%	2.43% (active)
Cc1ccc(-c2nc(C#N)c(S(=O)(=O)n3nc(-c4ccccc4)cc3N)o2)cc1	97.4%	97.3%	87.6%	109%	89.1%	-12% (active)	94.4%	84%	-44.1% (active)	105%	13.3%	-34.9% (active)	89%	85%	101%	104%	97%	92.1%	83%
CCO/C=N/C1=C(C#N)C(c2ccc(Cl)cc2)c2c(c3ccc(C)cc3[nH]c2=O)O1 (stereo not given)	85.4%	88%	70.7%	95%	50.7%	74.2%	90.2%	–	96.1%	103%	88.1%	81.8%	59.6%	73.9%	90.7%	89.6%	75.9%	97.2%	87.1%
O=C(c1ccccc1)c1c(/C=C/c2ccccc2)c2ccccc2[nH]c1=O	94.2%	82.8%	87.1%	114%	73%	83.4%	93.5%	92.2%	110%	115%	82.4%	98.3%	101%	78.9%	86.2%	95.6%	99.2%	95.6%	107%
